Hits are enriched below; roughly 11% of the tested compounds scored in any of these assays.
HEK293 tox = cytotoxic compounds in HEK 293 cells; Potency, µM (series often up to 115 µM), without a hit: at the highest dose activity change, negative = cytotoxicity, usual class: inhibitors; HEK 293 viability, ATP luminescence (CellTiter-Glo), 48-72 h; hit rate 6.6% among 94,000; note: % is set by controls: 0 for no effect and ±100 for the full control effect; nearly all actives have a fitted effect of over 60% in size
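HEK 293 seeded at 250 cells/well receive compound via pintool. After 48 or 72 hr at 37 degree Celsius, 5% CO2 and 95% humidity, CellTiter-Glo is dispensed and luminescence read following 10 min at room temperature.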
NIH3T3 tox = NIH 3T3 cell cytotoxicity | Potency, µM (highest dose often 96.7 µM), without a hit: at the top dose activity change, negative = cytotoxicity, hits mostly inhibitors | NIH 3T3 viability, CellTiter-Glo ATP luminescence, 48-72 h | hit rate 4.3% among 94,000 | AID 1345082; note: % is set by controls: 0 for no effect and ±100 for the full control effect; nearly all actives have a fitted effect of over 55% in size
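Cells were seeded at 400 per well, treated with pin-transferred compound, and kept 48 or 72 hr at 37 °C before CellTiter-Glo addition and luminescence imaging of cellular ATP.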
NPR1 antag = antagonists of human natriuretic peptide receptor Npr1 | P16066 | HEK293 hNpr1 GloSensor cGMP, ANP-stimulated luminescence | Potency, µM (highest dose often 46.3 µM), for inactives: top-dose activity change, negative = inhibition, actives largely listed as inhibitors | hit rate 1.6% among 76,000 | AID 1347048; calls by dose curve; note: % is set by controls: 0 for no effect and ±100 for the full control effect; nearly all actives have a fitted effect of over 60% in size
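HEK293 cells stably expressing human Npr1 and cGMP GloSensor pGS-40F, loaded 2 h with 2% GloSensor reagent, given compound 30 min at room temperature. Luminescence read before and 20 min after 0.1 nM hNppA.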
Luciferase inh = blocks purified firefly luciferase enzyme activity. P08659. purified P. pyralis luciferase, luminescence, biochemical. Potency, µM (highest dose often 115 µM), actives largely listed as inhibitors. hit rate 2.5% among 76,000; note: % is set by controls: 0 for no effect and ±100 for the full control effect; nearly all actives have a fitted effect of over 65% in size
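Luminescence read by CCD imaging after purified firefly luciferase (10nM final) was added to substrate buffer holding 10uM D-luciferin and 10uM ATP, pH 7.5, pre-dosed with compound.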
Npr1 antag conf = confirmation of human Npr1 natriuretic peptide receptor antagonists | AID 1347044 | shares compounds with NPR1 antag | HEK293 hNpr1 cGMP GloSensor luminescence, ANP-stimulated | Potency, µM (highest dose often 57.6 µM), for the others: at the highest dose activity change, negative = inhibition, actives largely listed as inhibitors | hit rate 76% among 1,400; calls by dose curve; note: nearly all actives have a fitted effect of over 70% in size
Npr2 selectivity = hNpr2 antagonism, selectivity versus Npr1. HEK293 hNpr2 GloSensor cGMP luminescence, CNP-stimulated. shares compounds with NPR1 antag. hit rate 67% among 1,400. Potency, µM (doses to about 57.6 µM), for inactives: at the highest dose activity change, negative = inhibition, usual class: inhibitors. AID 1347046; calls by dose curve; note: nearly all actives have a fitted effect of over 70% in size
Target sequence (P20594 whole entry, looked up): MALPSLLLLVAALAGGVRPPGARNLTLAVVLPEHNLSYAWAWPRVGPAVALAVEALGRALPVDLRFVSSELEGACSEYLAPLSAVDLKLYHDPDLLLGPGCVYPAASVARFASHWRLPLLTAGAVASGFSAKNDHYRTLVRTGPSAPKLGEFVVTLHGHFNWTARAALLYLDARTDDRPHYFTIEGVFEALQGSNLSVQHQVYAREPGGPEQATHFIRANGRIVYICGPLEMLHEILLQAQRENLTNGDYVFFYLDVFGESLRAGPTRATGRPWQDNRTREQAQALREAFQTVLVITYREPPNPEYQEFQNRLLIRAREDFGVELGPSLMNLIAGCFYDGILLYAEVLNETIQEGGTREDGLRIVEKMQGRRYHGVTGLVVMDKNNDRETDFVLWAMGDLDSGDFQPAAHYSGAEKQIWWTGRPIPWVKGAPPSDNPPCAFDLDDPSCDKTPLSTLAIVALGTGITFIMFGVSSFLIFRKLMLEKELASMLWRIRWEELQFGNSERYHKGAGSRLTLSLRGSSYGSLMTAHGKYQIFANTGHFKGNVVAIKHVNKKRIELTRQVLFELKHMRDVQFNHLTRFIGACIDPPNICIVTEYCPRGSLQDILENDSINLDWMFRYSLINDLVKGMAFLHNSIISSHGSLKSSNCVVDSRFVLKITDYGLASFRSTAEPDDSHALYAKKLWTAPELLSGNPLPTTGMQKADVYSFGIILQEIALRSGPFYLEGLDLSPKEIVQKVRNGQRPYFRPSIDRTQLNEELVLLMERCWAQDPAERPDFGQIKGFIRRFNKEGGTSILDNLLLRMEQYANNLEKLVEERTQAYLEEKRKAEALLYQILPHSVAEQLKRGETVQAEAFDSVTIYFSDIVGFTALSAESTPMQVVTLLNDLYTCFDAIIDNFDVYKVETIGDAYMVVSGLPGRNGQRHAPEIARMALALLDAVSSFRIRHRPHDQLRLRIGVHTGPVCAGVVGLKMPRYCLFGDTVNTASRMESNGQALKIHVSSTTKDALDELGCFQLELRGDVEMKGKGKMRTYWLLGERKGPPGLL
FLuc counter = FLuc enzyme inhibition, Npr1 counter-screen; shares compounds with NPR1 antag; purified FLuc enzyme, luminescence, Km substrate; Potency, µM (series often up to 57.6 µM), inactives show top-dose activity change, negative = inhibition, hits mostly inhibitors; hit rate 0.7% among 1,400; note: 0% is about no effect
GloSensor ctrl = control cell line activity, Npr1 antagonist counter-screen | shares compounds with NPR1 antag | HEK293 GloSensor cGMP, SNP-stimulated, luminescence | Potency, µM (doses to about 57.6 µM), without a hit: at the highest dose activity change, negative = inhibition, most hits filed as inhibitors | hit rate 69% among 1,400; calls by dose curve; note: % is set by controls: 0 for no effect and ±100 for the full control effect; nearly all actives have a fitted effect of over 70% in size
An asterisk follows results filed as active; i = inactive; u = inconclusive; x = not tested or not shown; [ ] = dose if it differs, or a comment. Unless noted, calls come from the whole dose curve; as a rule, active = well fitted curve in the direction sought with a large enough effect; inconclusive = small, poorly fitted or top-dose-only effect, or another doubt; inactive = no such curve, though single readings can be large; an effect the other way counts as inactive or inconclusive. Potency is the fitted concentration of half-maximal effect.

SMILES	HEK293 tox	NIH3T3 tox	NPR1 antag	Luciferase inh	Npr1 antag conf	Npr2 selectivity	FLuc counter	GloSensor ctrl
COCC(=O)N1CCCC2(Cc3ccccc3NC2=O)C1 (centres undefined)	-19%[172 µM]	-9%[138 µM]	0%[70.6 µM]	i	x	x	x	x
COc1ccccc1NC(=O)Nc1cccc(-c2nnc3n2CCCC3)c1	u	u	0%	u	x	x	x	x
O=C1NCCCCCCN(C(=O)COc2ccccc2)[C@H]2C[C@H](c3nc(-c4cnccn4)no3)C[C@@H]12	u	-17%	-6%	i	x	x	x	x
CN(Cc1cccnc1)c1nc2c(c(=O)[nH]1)CCN(Cc1ccc(Cl)cc1F)CC2	u	u	11µM*	i	15µM*	17µM*	4%	9.7µM*
O=C(NCCN1CCCCC1)c1c(-c2cncnc2)cc(=O)n2c1CCCC2	-5%	-18%	x	x	x	x	x	x
Cc1cnc(C2CCC2)n1CC1CCN(C(=O)c2cccc(C#N)c2)C1 (centres undefined)	-8%	-21%	x	x	x	x	x	x
Cc1cc(=O)n(CC(=O)Nc2ccc(F)c(Cl)c2)c(N(C)Cc2ccccc2)n1	-2%	i	11µM*	i	24µM*	u	-1%	22µM*
O=S(=O)(c1ccc(Cl)cc1)N1CCOC[C@H](Oc2ccc(C(F)(F)F)cc2)C1	u	u	-24%	i	u	u	4%	u
CN(C)C(C(=O)NCc1cc(F)c(F)c(F)c1F)c1cccc(F)c1 (centres undefined)	4%	2%	1%	i	x	x	x	x
COc1ccc(C(=O)N2CCC3(CC2)N=C(c2ccc(Cl)cc2)NO3)cc1	u	-16%	10µM*	i	17µM*	19µM*	-13%	9.7µM*
Cc1noc(C)c1[S+](=O)([O-])N1CCc2nc(C(C)C)nc(-c3ccc(O)cc3)c2C1	u	u	-4%	i	-24%	u	1%[86.2 µM]	8%
CC(=O)N1CCc2cc(S(=O)(=O)CCC(=O)N3CCC(CCOc4ccccc4)C3)ccc21 (centres undefined)	-17%	-20%	10µM*	i	27µM*	u	3%	u
CCn1c2c(c(=O)n1Cc1ccccc1)CCN(C(=O)c1ccc(Oc3ccccc3)cc1)C2	u	u	11µM*	i	24µM*	22µM*	0%	19µM*
O=C(c1ccc(F)cc1Cl)N1CCN(c2cc(-c3ccc(F)cc3)[nH]n2)CC1	u	u	11µM*	i	17µM*	19µM*	-1%	15µM*
CN(C)C(=O)N1CCCC(c2nc(CCOCC3CCCC3)no2)C1 (centres undefined)	u	-34%	x	x	x	x	x	x
Cc1cc(C(=O)N2CCC3(CC2)CC(N(Cc2ccc(F)cc2)C2CC2)CCO3)n(C)n1 (centres undefined)	u	u	u	i	27µM*	u	0%	27µM*
Cc1ccccc1-c1cnc2[nH]cc(CC(=O)NCc3cccnc3)c2c1	79µM*	u	32µM*	i	31µM*	28µM*	2%[86.2 µM]	25µM*
Cc1ccc(-c2nnc(C3CN(C(=O)c4ccc(C)c(F)c4)CC34CCOCC4)o2)cc1 (centres undefined)	u	-2%	0%	i	x	x	x	x
CCn1nc(C)c(CNC(=O)c2cc(COc3ccc4ncccc4c3)on2)c1C	u	u	10µM*	i	22µM*	19µM*	-1%	17µM*
Cc1nn2c(c1-c1ccccc1Oc1ccccc1)N(C(=O)Cc1ccc(O)cc1)CCC2	89µM*	79µM*	20µM*	i	35µM*	28µM*	1%[86.2 µM]	u
CC(=O)N1CCc2cc(S(=O)(=O)CCC(=O)N3CCCC(Cc4nncn4CC4CC4)C3)ccc21 (centres undefined)	-23%	-4%	2%	i	x	x	x	x
COc1ccccc1CNC(=O)C1CN(C(C)C)C(=O)N1 (centres undefined)	-20%[172 µM]	-19%[138 µM]	x	x	x	x	x	x
O=C(c1ccc2nnc(Cc3ccco3)n2c1)N1CCOCC1	0%[172 µM]	-2%[138 µM]	x	x	x	x	x	x
CNC(=O)c1cc(C)nc2onc(C3CCCN(C(=O)C4CCCCC4)C3)c12 (centres undefined)	-1%	-23%	x	x	x	x	x	x
COCCOC1CN(C2CCN(C(=O)c3ccco3)CC2)C12CCCCC2 (centres undefined)	-24%	-17%	-1%	i	x	x	x	x
SMILES	HEK293 tox	NIH3T3 tox	NPR1 antag	Luciferase inh	Npr1 antag conf	Npr2 selectivity	FLuc counter	GloSensor ctrl
Fc1ccc(-c2cnc3n2C[C@H](CNCc2ccccc2Cl)OC3)cc1	79µM*	u	25µM*	i	40µM*	40µM*	-19%[86.2 µM]	40µM*
COc1cc(C(=O)N2CCC(Cc3nc(-c4ccc(F)cc4)no3)CC2)cc(OC)c1OC	u	u	13µM*	i	14µM*	19µM*	-1%	15µM*
CN(C)[S+](=O)([O-])c1ccc2c(c1)OCCN(Cc1ccc(C(F)(F)F)cc1)C2	u	45µM*	18µM*	i	13µM*	18µM*	-13%[86.2 µM]	8.9µM*
O=C(Nc1ccc(Cl)cc1)c1nc2c(o1)CCN(Cc1ccc(F)cc1F)CC2	u	u	3.2µM*	i	7µM*	8.9µM*	2%[86.2 µM]	7.9µM*
O=C1OCC2=C1C(c1ccc(Cl)cc1)NC(=O)N2CC(=O)N1CCC(Cc2ccccc2)CC1 (centres undefined)	28µM*	u	13µM*	i	19µM*	24µM*	-1%	19µM*
COc1ccc2ccc(OCc3nc(C(=O)N(C)CC(C)O)co3)cc2c1 (centres undefined)	u	u	u	i	x	x	x	x
COc1ncccc1-c1cnc2[nH]cc(CC(=O)Nc3cccc(Cl)c3)c2c1	32µM*	u	u	i	40µM*	u	1%[86.2 µM]	44µM*
COc1cccc(C(=O)Nc2ccc3ncnc(N4CCCCC4)c3c2)c1	u	u	-22%	i	x	x	x	x
